33 sequences from the supplement of paper PMC10338343 can be followed below.

± gives the standard deviation.

The test has as its system MILI (PIWIL2) piRISC loaded with L1MC piRNA (26 nt). In words: pre-steady-state target cleavage rate (min^-1); guide: L1MC piRNA 5'p-UAACUAAAUACUAUGCAAGCUGUAGG; MIWI and MILI are mouse PIWI proteins and EfPiwi is from a freshwater sponge; tags in brackets are library labels; higher = faster piRNA-guided slicing of the target. Particulars: auxiliary factor: 500 nM mouse GTSF1. A digest of the protocol: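 In Cleave-'n-Seq, a transcribed, DNA-blocked target RNA library (0.1 nM) was combined with 1 nM active affinity-purified piRISC bearing one synthetic guide, with or without 500 nM GTSF1 partner protein. Reactions ran in HEPES–potassium acetate buffer at 33 °C for 0–8 or 0–960 min. Uncleaved targets were sequenced and normalised to depth and to weakly complementary targets, three trials were pooled, and k3 was capped at 0.0001 min^-1. The pre-steady-state cleavage rate was obtained by fitting a burst-and-steady-state model.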
Turning to UCCUGGAACAGCUUGCAAAGUAUUUACAAA, the “pre-steady-state target cleavage rate” value came out at 0.0328 ± 0.01.
For UCCUGCUACUCGUUGCAUAGUAUUUUCAAA the value was 0.0428 ± 0.014; for UCCUGGAACAGCAUGCAUAGUAUUUACUUA, 0.221 ± 0.034.
Turning to UCCUGGUACAGCUUGCAUAGAAUAUAGUUA, the “pre-steady-state target cleavage rate” value was determined as 0.102 ± 0.028.
Then UCCUGGAUCAGCUUGCAUAGUUUUUACUUA, with 0.00933 ± 0.0038; and UCCUGCUACAGCUUGCAUUGUAUUUUCAAA, with 0.0201 ± 0.0084.
For the sequence UCCUGGAUGUCCUUGCAUAGUAAUUAGUAA, the “pre-steady-state target cleavage rate” value amounted to 0.0241 ± 0.0076.
Then UCCUGGAUGUCGUUGCAUAGUAUGUAGUUA, with 0.015 ± 0.0074.
Then UCCUGGAACACGUUGCAUAGUAUUUAGAAA, with 0.187 ± 0.034; and UCCUGGAUGUCGUUGCAUAGUAUUUAUGUUA, with 0.137 ± 0.04.
For UCCUGGAUGUCGAACCAUAGUAGUUUAGUUA the value was below 0.0001; for UCCUGCUACAGCUUGCAUAGUAUUAUCAAA, 0.0862 ± 0.026.
Consider UCCUGGAUCAGCUUCGAUAGUAUUUAGAAA, for which the “pre-steady-state target cleavage rate” value came out at 0.0608 ± 0.017.
For UCCUGGAUGUCGUUGGAAAGUAUUUAGUUA the value was below 0.0001; for UCCUGGAUCAGCUUGCAAAGAAUUUAGUUA, 0.0118 ± 0.0054.
In the case of UCCUGGAUGUCGAUGCAUAGUAUGUAGUUA, the “pre-steady-state target cleavage rate” value is 0.0337 ± 0.0087.
Then UCCUGGAUCUCGUUGCAUAGUAUUUACAAA, with 0.0638 ± 0.014; and UCCUGGAUGUGCUUGCAUAGUAUUAUGUUA, with 0.0376 ± 0.013; and UCCUGGAUCAGCUUGCAUAGUAUUUUCUUA, with 0.0452 ± 0.013.
Then UCCUCCUACAGCUUGCAAAGUAUUUACAAA, with 0.0935 ± 0.021; and UCCUGGAUGAGCUUGCAUAGAAAUUAGUUA, with 0.0228 ± 0.0075.
Then UCCUGGAUGUCGAUGCAUAGUAUUUAGCUUA, with 0.0496 ± 0.014; and UCCUGGAUCAGCUUGCAAUGUAUUUUCAAA, with 0.00576 ± 0.0035; and UCCUGGAUCACCUUGCAUAGUAUUUUCAAA, with 0.0586 ± 0.021.
UCCUGGAUGUCCUUGCAAUAGUAUUUAGUUA: the “pre-steady-state target cleavage rate” value was 0.00466 ± 0.0043.
Then UCCUGGAUCAGCUUCGAUAGUAUUUACAAA, with 0.00974 ± 0.005; and UCCUGGAUGUGCUUCCAUUGUAUUUAGUUA, with 0.0206 ± 0.0071; and UCCUGGAACAGCUAGCAUAGUAUUUACUUA, with 0.0669 ± 0.016.
Then UCCUCCUAGAGCUUGCAUAGUAUUUAGAUA, with 0.123 ± 0.025; and UCCUGGUACUCGUUGCAUAGUAUUUAGUAA, with 0.0635 ± 0.029; and UCCUGGAUGUCCUUGCAUAGUAUUUACAAA, with 0.0869 ± 0.025.
For UCCUGGAUGUGCUUGCUUAGUAUUUUGUUA the value was 0.0645 ± 0.017.
For the sequence UCCUGGAACAGCUUGCAUAGUAUAAUGAAA, the “pre-steady-state target cleavage rate” value was 0.0341 ± 0.013.
